# Results filed as inconclusive are left out. A number with no mark means an inactive call. Calls come from the whole dose curve; as a rule, active = well fitted cell-killing curve with a large enough effect in the repeat runs; inconclusive = weak or mixed curves, or effect the other way; inactive = no such curve, though single readings can be large or run the other way.
# Assay: qHTS assay to identify small molecule antagonists of the peroxisome proliferator-activated receptor gamma (PPARg) signaling pathway - cell viability counter screen (AID 743194); note: nearly all actives have a fitted effect of over 55% in size
# Conditions: PPARg-bla HEK293H viability, CellTiter-Glo luminescence, 17 h, co-treated with 50 nM rosiglitazone; series mostly up to 62.6 µM; activity change, negative = cytotoxicity: at the top concentration
# Source text: U.S. Tox21 Program National Center for Advancing Translational Sciences [NCATS] NIH Chemical Genomics Center [NCGC] U.S. Environmental Protection Agency [EPA] National Institutes of Environmental Health Sciences [NIEHS] National Toxicology Program [NTP] U.S. Food and Drug Administration [FDA] Tox21 Assay Overview: The peroxisome proliferator-activated receptors (PPARs) are lipid-activated transcription factors of the nuclear receptor superfamily with three distinct subtypes namely PPAR alpha, PPAR delta (also called PPAR beta) and PPAR gamma (PPARg). All these subtypes heterodimerize with Retinoid X receptor (RXR) and these heterodimers regulate transcription of various genes. PPAR-gamma receptor (glitazone receptor) is involved in the regulation of glucose and lipid metabolism. To identify the compounds that activate PPAR-gamma signaling, GeneBLAzer PPAR gamma UAS-bla HEK293H cell line (Invitrogen, Carlsbad, CA, USA) containing a beta-lactamase reporter gene under the control of an Upstream Activator Sequence (UAS) was used to screen the Tox21 compound library. The cytotoxicity of the Tox21 compound library against the PPARg-bla cell line was tested in parallel by measuring the cell viability using CellTiter-Glo assay in the same wells.
# Tox21 Assay Protocol Summary: PPARg-bla cells were dispensed at 3000 cells/5uL/well in 1536-well black wall/clear bottom plates using a Multidrop Combi (Thermo Fisher Scientific, Waltham, MA) dispenser. After the assay plates were incubated at 37 C and 5% CO2 for 5 h, 23 nL of compounds dissolved in DMSO, positive controls or DMSO only was transferred to the assay plate by a Pintool station (Kalypsys, San Diego, CA), followed by addition of 1ul Rosiglitazone (50 nM, final concentration in the wells). The assay plates were incubated at 37 C for 17 h, and then 1 uL of LiveBLAzerTM B/G FRET substrate was added using a Bioraptr Flying Reagent Dispenser (FRD) workstation (Beckman Coulter, Indianapolis, IN, USA). The assay plates were incubated at room temperature for 1 h and fluorescence intensity was measured by an Envision plate reader (PerkinElmer, Shelton, CT). For cell viability readout that measures cytotoxicity, 4 ul/well of CellTiter-Glo reagent was added into the assay plates using a Flying Reagent Dispenser. After 30 min incubation at room temperature, the luminescence intensity in the plates was measured using a ViewLux plate reader (PerkinElmer).
# % is set by controls: 0 for no effect and ±100 for the full control effect.
row,Structure (SMILES),"activity change, negative = cytotoxicity"
1,COc1cccc(OC)c1C(=O)N[C@@H]1C(=O)N2[C@@H]1SC(C)(C)[C@@H]2C(=O)O,6.04%
2,CCCC(=O)O[C@]1(C(=O)CC)CC[C@H]2[C@@H]3CCC4=CC(=O)CC[C@]4(C)[C@H]3[C@@H](O)C[C@@]21C,-2.52%
3,CC(C)=CCC/C(C)=C/C#N,-0.141% [at 81.1 µM]
4,Cc1nc2ccc(CN(C)c3ccc(C(=O)N[C@@H](CCC(=O)O)C(=O)O)s3)cc2c(=O)[nH]1,1.96%
5,COc1cc(C)nc(-n2nc(C)cc2OC)n1,-1.12%
6,COc1cc(C(=O)OC(COCCC(C)C)CN2CCOCC2)cc(OC)c1OC (stereo not given),-2.71%
7,C=COC(=O)C(C)(CC)CCC(C)C (stereo not given),2.5%
8,CC(C)CC(C)(N)C#N (stereo not given),-0.249% [at 81.1 µM]
9,O=C(CO)[C@@H](O)[C@H](O)[C@H](O)CO,5.59% [at 81.1 µM]
10,CO[C@@]1(NC(=O)C(C(=O)O)c2ccc(O)cc2)C(=O)N2C(C(=O)O)=C(CSc3nnnn3C)CO[C@@H]21 (stereo not given in full),-16.1%
11,Clc1cc(Cl)c(Cl)nc1Cl,6.92%
12,CNCCO,18.8%
13,CCC(C)(CN(C)C)OC(=O)c1ccccc1 (stereo not given),15.1%
14,NC(=O)Cc1cccc2ccccc12,-1.61%
15,FB(F)F,4.4% [at 81.1 µM]
16,CC(C)CCCO,2.39%
17,CCCCCCCCCCCCSC,3.36%
18,CC(COc1ccccc1)NN (stereo not given),6.85%
19,CCCCCCCCCCOc1cc2c(=O)c(C(=O)OCC)c[nH]c2cc1OCC,22.1% [at 5.95 µM]
20,[O-][n+]1cccc(CO)c1,0.573%

row,Structure (SMILES),"activity change, negative = cytotoxicity"
1,COc1ccnc(CS(=O)c2nc3cc(OC(F)F)ccc3[nH]2)c1OC (stereo not given),18.9% [at 81.1 µM]
2,CCCCCCCCCCCCCCC(=O)O,-23.1% [at 81.1 µM]
3,CC(=O)OCC(=O)[C@@]1(O)[C@H](C)C[C@H]2[C@@H]3CCC4=CC(=O)C=C[C@]4(C)[C@@]3(F)[C@@H](O)C[C@@]21C,2.53%
4,O=C(O)CCSCCC(=O)O,0.0231%
5,O=C(O)CCCC[P+](c1ccccc1)(c1ccccc1)c1ccccc1,1.49%
6,CCCCOCCOC(=O)CCCCCCCCC(=O)OCCOCCCC,-0.0888%
7,C=CCOCC(O)CO (stereo not given),-0.551%
8,CN1CCC(=C2c3ccccc3CCc3cccnc32)CC1,-2.22%
9,O=C1c2ccccc2C(=O)c2cc(O)ccc21,5.6%
10,CCN[C@H]1C[C@H](C)S(=O)(=O)c2sc(S(N)(=O)=O)cc21,10.8%
11,CCCC(C)C(=O)OCC (stereo not given),16.4%
12,CC/C=C\CCOC(C)OCC (stereo not given),-2.89%
13,COc1c(N2CCNC(C)C2)c(F)cc2c(=O)c(C(=O)O)cn(C3CC3)c12 (stereo not given),11.2%
14,CCCO[Si](OCCC)(OCCC)OCCC,-1.92%
15,CCO[Si](OCC)(OCC)c1ccccc1,5.18%
16,CN1[C@@H]2CC[C@H]1CC(OC(=O)C(O)c1ccccc1)C2 (stereo not given in full),15.4%
17,NC(=O)NC1N=C([O][Al])NC1=O (stereo not given),11.7%
18,C[C@@H]1CCC[C@H](C)N1,0.276%
19,CC1=NN(c2cc(S(=O)(=O)O)ccc2Cl)C(=O)C1N=Nc1ccccc1 (stereo not given),-1.11%
20,CCC(C(=O)NC(=O)NC(C)=O)c1ccccc1 (stereo not given),18.9%

# From PubChem BioAssay (Tox21)
